# Reference: PubChem BioAssay (EPA / NIEHS)
# Records with an inconclusive call do not appear. Activity calls are given as the source filed them. The calls were made as follows: active = hit-call score of the fitted dose curve at least 0.9, where 1 is the maximum; inconclusive = response in the unintended direction; inactive = score below 0.9.
# Molecular target: human Retinoic Acid Receptor beta (RARb), RARB (gene 5915) (UniProt P10826)
# Assay: ATG_RARb_TRANS: Attagene TRANS-FACTORIAL HepG2 Assay for human Retinoic Acid Receptor beta (AID 2283004)
# Method: ATG_TRANS is a cell-based, multiplexed-readout assay that uses HepG2, a human liver cell line, with measurements taken at 24 hours after chemical dosing in a 24-well plate.ATG_RARb_TRANS is one of 30 assay component(s) measured or calculated from the ATG_TRANS assay. It is designed to make measurements of mRNA induction, a form of inducible reporter, as detected with fluorescence intensity signals by Reverse transcription polymerase chain reaction (RT-PCR) and Capillary electrophoresis technology.Data from the assay component ATG_RARb_TRANS was analyzed into 1 assay endpoint. This assay endpoint, ATG_RARb_TRANS, was analyzed in the positive analysis fitting direction relative to DMSO as the negative control and baseline of activity. Using a type of inducible reporter, measures of mRNA for gain-of-signal activity can be used to understand the reporter gene at the transcription factor-level as they relate to the gene RARB. Furthermore, this assay endpoint can be referred to as a primary readout, because this assay has produced multiple assay endpoints where this one serves a reporter gene function. To generalize the intended target to other relatable targets, this assay endpoint is annotated to the nuclear receptor intended target family, where the subfamily is non-steroidal.
# Human liver HepG2 cells are transiently transfected with multiple reporter transcription units (MRTUs) in 6-well plates using FuGene 6 reagent (Roche; 3 ml FuGene/1 mg DNA). The MRTU constructs are regulated by a cis-regulating element (promoter). […] A major difference between the CIS and TRANS system is that in CIS activities of endogenous TFs are measured, whereas the TRANS assay evaluates changes in activities of exogenous, chimeric NR-Gal4 proteins. […] At the end of 24 hour incubation, total RNA was isolated using TriZol reagent (Invitrogen). The isolated RNA is then reverse-transcribed using oligo(dT) primer and Mo-MLV reverse transcriptase (Invitrogen) with DNAse I (Ambion) treatment for 30 min. The one-tenth of the produced cDNA was amplified by PCR using Taq DNA polymerase (Invitrogen) and two reporter sequence-specific primers. The PCR products were fluorescently labeled by primer extension with 6-arboxyfluorescein (6-FAM) 5'-labeled reporter sequence-specific primer (2 min at 95 C, 20 s at 68 C and 10 min at 72 C) and these products were digested with 5U of HpaI (New England Biolabs) for 2h at 37 C. The fragments were purified using Qiaquick PCR columns (Qiagen), analyzed on an ABI 3130xL genetic analyzer (Applied Biosystems) with peak positions identified by using a set of X-rhodamine (ROX)-labeled MapMarker1000 molecular weight standards (BioVentures). The raw capillary electrophoresis data was processed using Attagraph software (Attagene).
# Chain of human Retinoic Acid Receptor beta (RARb), RARB (gene 5915) (P10826 whole entry, looked up): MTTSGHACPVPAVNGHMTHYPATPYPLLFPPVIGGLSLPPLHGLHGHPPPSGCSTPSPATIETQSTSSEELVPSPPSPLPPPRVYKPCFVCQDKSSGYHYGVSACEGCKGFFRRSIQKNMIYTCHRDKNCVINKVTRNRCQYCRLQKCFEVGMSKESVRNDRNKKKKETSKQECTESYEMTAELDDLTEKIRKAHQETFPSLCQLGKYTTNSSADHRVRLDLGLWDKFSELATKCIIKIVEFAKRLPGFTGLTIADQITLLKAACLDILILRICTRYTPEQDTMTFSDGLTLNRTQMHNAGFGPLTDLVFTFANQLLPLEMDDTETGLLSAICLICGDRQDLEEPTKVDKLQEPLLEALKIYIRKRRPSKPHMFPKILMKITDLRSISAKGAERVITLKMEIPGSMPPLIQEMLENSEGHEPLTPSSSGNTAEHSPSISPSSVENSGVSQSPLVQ
row,SMILES,outcome
1,CC(C)[N+](=O)[O-],inactive
2,C=CC(F)(C(F)(F)F)C(F)(F)C(F)(F)F (stereo not given),inactive
3,OC[P+](CO)(CO)CO,inactive
4,CC(C)(C)c1cc([N+](=O)[O-])cc(C(C)(C)C)c1O,inactive
5,CCNc1nc(NCC)nc(SC)n1,inactive
6,O=C(O)c1cc(I)cc(I)c1I,inactive
7,CCN(N=O)C(N)=O,inactive
8,Clc1cccc(Cl)c1,inactive
9,ClCc1ccccc1CCl,inactive
10,O=C(CBr)c1ccc(O)cc1,inactive
11,O=C(O)C1(c2ccc3c(c2)OC[C@H](Cc2ccc(-c4ccccc4)cc2)[C@H]3O)CCCC1,inactive
12,Oc1cccc(-c2ccccc2)c1,inactive
13,C[C@]12CC[C@@H](O)C[C@@H]1CC[C@@H]1[C@@H]2CC[C@]2(C)C(=O)CC[C@@H]12,inactive
14,O=S1OC[C@@H]2[C@H](CO1)[C@]1(Cl)C(Cl)=C(Cl)[C@@]2(Cl)C1(Cl)Cl (stereo not given in full),inactive
15,CCOC(=O)Cc1ccccc1,inactive
16,Clc1cc(C(Cl)(Cl)Cl)cnc1Cl,inactive
17,C[C@@H]1O[C@@H](O[C@H]2C[C@@H](O)[C@]3(CO)[C@H]4[C@H](O)C[C@]5(C)[C@@H](C6=CC(=O)OC6)CC[C@]5(O)[C@@H]4CC[C@]3(O)C2)[C@H](O)[C@H](O)[C@H]1O,inactive
18,O=C(N[C@H]1CN2CCC1CC2)c1ccc2c(c1)OCCO2,inactive
19,OC(Cc1ccccc1Cl)(Cn1cncn1)C1(Cl)CC1 (stereo not given),inactive
20,COC(F)(C(F)(F)C(F)(F)F)C(F)(C(F)(F)F)C(F)(F)F (stereo not given),inactive

row,SMILES,outcome
1,Oc1c(Br)cc(Br)cc1Br,inactive
2,N#Cc1ccccc1N,inactive
3,O=CCCl,inactive
4,CC(C)=CC1C(C(=O)OCc2cccc(Oc3ccccc3)c2)C1(C)C (stereo not given),inactive
5,CCCCC(CC)COC(=O)Cl (stereo not given),inactive
6,CCOP(=O)(OCC)OC(=CCl)c1ccc(Cl)cc1Cl,inactive
7,C[C@H]1C(=O)O[C@@H]2CCN3CC=C(COC(=O)[C@](C)(O)[C@]1(C)O)[C@H]23,inactive
8,CC(C)(C1CCC(O)CC1)C1CCC(O)CC1 (stereo not given),inactive
9,C[CH2][Hg][S]c1ccccc1C(=O)O,inactive
11,CC(C)(COCC1CO1)COCC1CO1 (stereo not given),inactive
12,CC(C)(c1ccc(O)c(-c2ccccc2)c1)c1ccc(O)c(-c2ccccc2)c1,inactive
13,CCCCOP(=O)(CCCC)OCCCC,inactive
14,CCCCCCCCCCCCc1cccc(S(=O)(=O)O)c1,inactive
15,O=[N+]([O-])c1c2ccccc2cc2ccccc12,inactive
16,CC(C)O.CC(C)O.OCCN(CCO)CCO.OCCN(CCO)CCO.[Ti],inactive
17,COCC(=O)N(c1c(C)cccc1C)[C@H](C)C(=O)OC,inactive
18,Cc1cc(Cl)ccc1OCCCC(=O)O,inactive
19,Cc1cc(C)cc(C)c1,inactive
20,NC(=O)CCl,inactive
